Hit rate of the full screen: of about 69,000 compounds, about 8,600 (12%) showed an effect of 50% or more. This is one part of a sample in which strong results are shown more often than they occur.

This test deals with Plasmodium berghei. The test can be described thus: Screen against P. berghei liver stage (PbLuc), transformed with Luciferase, at 10uM. Format: functional, HepG2. The settings on record: tested at 10 uM.
`COC(=O)N1CCCCC1C(=O)N1CCN(c2cccnc2)CC1` (stereo not given): the INHIBITION came to 82.2%.
For `Cc1cccc(NC(=O)c2ccc(OCc3nnnn3C)cc2)n1` the value was -83.3%.
With `Cc1nc(CN2CCCN(C(=O)c3c(C)oc(C)c3C)CC2)cs1`, the INHIBITION was determined as -4.16%.
The result for `O=C(c1ccnc(CC2COc3ccccc3C2)c1)N1CCCC1` (stereo not given) reads 31.5%; that for `CCS(=O)(=O)NC(CCSC)C(=O)Nc1cc(F)ccc1C` (stereo not given), 67.1%.
With `O=C(NCCCn1nc2ccccn2c1=O)Nc1ccc(F)cc1F`, the INHIBITION is on record as -17%.
Regarding `Oc1nnc(-c2cccs2)c2sc(N3CCCCC3)nc12`, the INHIBITION stood at 54.3%.
The result for `Cc1nc(N2CCC3(CCCN(CCO)C3=O)C2)c2sccc2n1` (stereo not given) reads 40.5%; that for `CN(C(=O)C1CCOCC1)[C@@H]1CCC[C@@H](N2CCOCC2)[C@@H]1O`, 38.2%.
For `N#Cc1ccccc1C(=O)NCCC1CN(Cc2ccco2)CCO1` (stereo not given) the value was 23.3%; for `CCc1ncc(C(=O)NC(C)(C)C(=O)OC)s1`, 40.6%.
As for `Cn1ccc(C(=O)NCc2cccc(NC(=O)C3CCC3)c2)cc1=O`, the INHIBITION stood at 61.1%.
Consider `CCCN(CC)C(=O)c1ncn2c1CN(C)S(=O)(=O)c1ccccc1-2`, for which the INHIBITION was -49.7%.
Consider `CCc1nc(N2CCCN(c3ncccn3)CC2)c2cnn(C)c2n1`, for which the INHIBITION came to 33.3%.
As for `Cc1nc(C)n(CC2CCCN(CCC(=O)N3CCOCC3)C2)n1` (stereo not given), the INHIBITION is reported as -2.19%.
For `CCCOc1cc(C)ccc1NC(=O)N(C)Cc1cnn(C)c1` the value was 38.5%.
The result for `Fc1ccccc1OCCc1cc(C2CCNC2)n[nH]1` (stereo not given) reads -14.1%; that for `O=C(N[C@@H]1CN(C2CCCC2)C[C@@H]2CCCO[C@@H]21)c1cnccn1`, -45.5%; that for `CCC(=O)N1CCCCC1c1nc(N(C)C)ncc1-c1cc(C)no1` (stereo not given), 22.5%.
The result for `Cc1cc(-c2nn(C)c(Cl)c2CN2CCOCC(O)C2)no1` (stereo not given) reads 41.8%; that for `Nc1nc(Sc2cccs2)cc(N2CC[C@H](CO)[C@H](O)C2)n1`, -28%.
For the compound `Cc1nnc(SCCCNC(=O)Cc2ccc3c(c2)OCO3)s1`, the INHIBITION was determined as 40.9%.
Turning to `CCCC(C(=O)NCCc1nc(C)cs1)N(C)C` (stereo not given), the INHIBITION was 26%.
Regarding `CN(CCc1ccccn1)C(=O)C1Cc2ccccc2CN1C` (stereo not given), the INHIBITION amounted to 20%.
`O=C(NC1CCC2(CCC(=O)N2CC2CC2)CC1)c1cnccn1` (stereo not given): the INHIBITION was -40.5%.
Take `CN(C)c1cc(CNc2cncc(-n3cccn3)n2)ccn1`: the INHIBITION came out at -6.14%.
On to `Cc1ncncc1C(=O)N1CCCC(n2cccn2)C1` (stereo not given), for which the INHIBITION was found to be 2.97%.
For `CC(C)[C@H]1CN(Cc2nccn2C)C[C@@H]1NC(=O)COCC(N)=O` the value was 44.9%; for `CC(=O)NC[C@H]1COCc2nc3c(C)cccc3n21`, 46.4%.
For `CN(C)C(=O)C1CN(Cc2ccccn2)CCN(S(C)(=O)=O)C1` (stereo not given) the value was 89.3%; for `Cc1cc(C(=O)NS(=O)(=O)Cc2ccon2)c(C)n1C(C)C`, 56.1%.
Turning to `Cc1cccc(-n2cc(CN3CCN(C)[C@@H]4CS(=O)(=O)C[C@@H]43)cn2)c1`, the INHIBITION stood at 4.41%.
Consider `COc1cc(C(=O)Nc2nc(C)no2)ccc1OC(F)F`, for which the INHIBITION was determined as 81.1%.
For `COc1ccccc1CCN[C@@H]1c2ccccc2C2(CCNCC2)[C@H]1O` the value was 88%; for `CN(C)C1CCCN(C(=O)CCc2csc(N)n2)CC1` (stereo not given), 33.9%; for `CCS(=O)(=O)N1CCc2nc(N3CCCC3)nc(N(C)C)c2CC1`, 23.1%.
For `COc1ccc(N(C)Cc2nc3c(cnn3C)c(=O)[nH]2)cc1OC` the value was 35.9%; for `O=C(CCNC(=O)c1ccoc1)Nc1cccc(F)c1`, -4.82%; for `COc1ccc(CNC(=O)NC2CCN(C)CC2)c(C(F)(F)F)c1`, 33.8%.
Take `CCc1nnc(C(C)N2CCc3cncnc3C2)o1` (stereo not given): the INHIBITION is listed as 2.43%.
In the case of `Cc1cc(S(=O)(=O)NCC(C)(O)CN(C)C)c(F)cc1F` (stereo not given), the INHIBITION is 36.5%.
The result for `COc1ccc(S(=O)(=O)N2CCC(Cn3ccnc3)CC2)cc1` reads 8.46%.
The result for `Cc1nc(O)ccc1C(=O)NCc1ncoc1C` reads -17.3%; that for `Cc1cc(Cc2ccccc2C)cc(C2CCCNC2)n1` (stereo not given), -11.4%; that for `CC(=O)Nc1ncc(S(=O)(=O)Nc2ccc(F)cc2)s1`, -6.32%.
With `CSCc1ccc(N2CCN(c3ccc(Cl)cn3)CC2)nc1`, the INHIBITION worked out at 38.3%.
The result for `COCC1CN(C(=O)c2cccs2)Cc2nccn2C1` (stereo not given) reads 67.5%; that for `Cn1cnc(-c2nc(C(=O)NCC3CCCO3)c3ccccn23)c1` (stereo not given), 4.08%; that for `Cn1ccc(C(=O)N2CCOC(c3ccc(C(N)=O)cn3)C2)n1` (stereo not given), 22%.
`Cc1nn(C)c(C)c1C1CCCN1C(=O)c1ccc(C(N)=O)s1` (stereo not given): the INHIBITION was 22.8%.
Take `CCN(Cc1ccncc1)c1cc(C2CCNCC2)nc(C)n1`: the INHIBITION was 14.6%.
Regarding `Cc1csc([C@@H]2C[C@H]3CN(c4ncc(F)cn4)C[C@H]3O2)n1`, the INHIBITION was found to be 22.6%.
`COC(=O)C(NC(=O)CCOC(C)C)c1cc(F)ccc1F` (stereo not given): the INHIBITION stood at -19.9%.
For the compound `Cn1ccc(C(=O)N2CCCC(Cc3cccc4ncccc34)C2)n1` (stereo not given), the INHIBITION was determined as 75.1%.
The result for `O=S(=O)(c1ccc2c(c1)OCCO2)N1CCC(OCc2ccccn2)C1` (stereo not given) reads -35.2%; that for `CCn1cc(NC(=O)C2CCN(CC(=O)NC3CCCC3)CC2)cn1`, -10.6%; that for `Cc1cc(CN2Cc3ccccc3CC2c2nnc(C)o2)on1` (stereo not given), -8.3%.
Turning to `COCc1nc(C(=O)N2CCCC(n3cccn3)C2)cs1` (stereo not given), the INHIBITION is 17.8%.
As to `O=C(NC[C@]12COC[C@H]1CN(CC1CCOCC1)C2)c1ccco1`, the INHIBITION stood at 3.11%.
Consider `COCCO[C@H]1CCN(c2cc(OC)ncn2)[C@H]1Cc1cnn(C)c1`, for which the INHIBITION came out at 76.2%.
The result for `Cc1cc(Br)cnc1N(C)CC1CCOC1` (stereo not given) reads 23.6%.
Take `c1ccc(COc2cccc(CNC3CCc4ncnn4C3)c2)cc1` (stereo not given): the INHIBITION is recorded as 33.6%.
As to `Cn1nnnc1SCc1cc2c(cc1Cl)OCO2`, the INHIBITION is given as 25.2%.
For `CC(C)(C)n1cc(C(=O)O)c(-c2ccc(F)cc2F)n1` the value was 68.3%; for `CC(=O)Nc1ncc(S(=O)(=O)Nc2ccccc2F)s1`, 15.9%.
The result for `O=C(C1CCOCC1)N1CCO[C@H]2[C@@H](OCc3ccncc3)CC[C@@H]21` reads 43.3%.
The result for `Cc1n[nH]c(C)c1C1CCCN1C(=O)NCC(=O)Nc1ccccc1` (stereo not given) reads 22%.
For the compound `Oc1ccc(N(CCc2ccccc2)CCn2cncn2)cc1`, the INHIBITION is 44%.
For `O=c1cc2c(nn1CN1CCSCC1)CCC2`, the INHIBITION stood at 51%.
The result for `Cc1sc2nc(C(F)(F)F)nc(N3CCCN(C)CC3)c2c1C` reads 53.9%; that for `O=C(c1sccc1C1CC1)N1CCCN(c2cccnn2)CC1`, 15.7%; that for `Cc1nccn1-c1cncc(C2CCCN2Cc2cccnc2)n1` (stereo not given), -22.6%.
For `COCc1ncc(CN(Cc2ccco2)C(C)C(C)C)cn1` (stereo not given) the value was 20.9%.
With `CC(C)c1cc(C(=O)N2CCCN(Cc3ccccc3)CC2)n[nH]1`, the INHIBITION is given as 48.4%.
For `Cc1cc(C(=O)NCCc2nc3c(s2)CCCC3)n(C)n1`, the INHIBITION came to 68%.
The result for `COC(=O)CSCc1noc(-c2ccc(Cl)cc2)n1` reads 46.6%; that for `CCN1CCOCC2(CCCN(C(=O)c3ccncc3F)C2)C1` (stereo not given), 27.2%.
In the case of `Cc1ccnc(NCc2cccc(OCCN3CCOCC3)c2)n1`, the INHIBITION is listed as -21.1%.
For the compound `O=S(=O)(N1CCOCC1)N1CCC(Oc2cnccn2)CC1`, the INHIBITION is 32.8%.
Turning to `CNC(=O)c1ccccc1-c1ccc(S(C)(=O)=O)cc1`, the INHIBITION came to -19.1%.
Take `O=C(c1cnccn1)N1CCCC2(CCN(c3ccccn3)C2)C1` (stereo not given): the INHIBITION is given as -16.1%.
For the compound `Cc1cc(F)c(C(C(=O)O)N2CCN(Cc3ccccn3)CC2)cc1Cl` (stereo not given), the INHIBITION is on record as 66.6%.
The result for `CC(C)(C)OC(=O)N1CCCN(Cc2ccon2)c2ccccc21` reads 83.6%; that for `CN(Cc1cccnc1)Cc1cn2c(n1)CN(C1CCOC1)CC2` (stereo not given), 28.3%; that for `CCOc1cc(CNCc2ncc[nH]2)c(Cl)cc1OC(C)C`, 33.1%.
For `O=C(c1ccncc1)N1CCN2C[C@H](Oc3cccc(F)c3)C[C@H]2C1` the value was 15.3%; for `CN(C)C(=O)Cn1cc(C(=O)NCCc2ccc(C(F)(F)F)cc2)nn1`, -25.9%.
Take `O=C(c1nccc2ccccc12)N1CCCCC1Cn1cccn1` (stereo not given): the INHIBITION amounted to 3.73%.
As to `O=C(c1ccccc1Cl)N1CCN(CCc2ccccn2)CC1`, the INHIBITION worked out at 30%.
The result for `CS(=O)(=O)N1C[C@H]2CC[C@@H](C1)N(C(=O)CCc1ccsc1)C2` reads -34.8%; that for `CN(C)C(=O)COC1COC2(CCN(CC3CCOCC3)CC2)C1` (stereo not given), 12.2%.
For `CC(C)COCCC(=O)NCCC(=O)N1CCN(c2ccccn2)CC1` the value was 56.6%.
Take `Cc1ccc(C(=O)N(C)Cc2ccc3c(c2)OCO3)c(=O)[nH]1`: the INHIBITION is reported as 17.8%.
For `Cc1nc(C)n(CC2CN(CCOc3cccc(C#N)c3)CCO2)n1` (stereo not given), the INHIBITION is -5.07%.
The result for `CSCCC(Nc1nc(C)cc(C)n1)C(=O)NC1CCCC1` (stereo not given) reads 36.8%.
Regarding `CCc1cc(NC2CCS(=O)(=O)C2)nc(N2CCCCC2)n1` (stereo not given), the INHIBITION was 52.6%.
On to `CN(C)Cc1ccc(C2CCCCN2C(=O)c2cc(=O)[nH]c(=O)[nH]2)cc1` (stereo not given), for which the INHIBITION was determined as 16.7%.
For `Cc1cc(CNC(=O)N(Cc2ccc(F)cc2F)C2CC2)no1` the value was 44.1%.
For `CC1CCN(CC(O)CNc2ccc(Cl)cn2)CC1` (stereo not given) the value was 35.6%; for `c1cnc(N2CCCC3(CCN(CC4CC4)C3)C2)nc1` (stereo not given), 43.9%.
For the compound `Cc1nn(C)c2c(N3CCN(C(=O)C4CCCCC4)CC3)ncnc12`, the INHIBITION is reported as 44.1%.
The result for `Cc1ccc(-c2nn(C)c(C(=O)O)c2Br)cc1` reads 62.8%; that for `Cc1ccc(NC2CCN(C(=O)C(C)n3cncn3)CC2)nn1` (stereo not given), -19.4%; that for `Cc1n[nH]c(C)c1-c1cc(-c2cc[nH]c2)nc(N)c1C#N`, 28%.
For `CC1COCCN1C(=O)NCCn1ccnc1` (stereo not given) the value was -3.94%.

The values above are taken from ChEMBL document CHEMBL4513216, “Probing the Open Global Health Chemical Diversity Library for Multistage-Active Starting Points for Next-Generation Antimalarials” (ACS Infect Dis, 2020).
